High-throughput results as filed in PubChem.
Sampled rows, rich in hits. Any-hit rate of the full collection: about 5.4%.
PHOSPHO1 inh: PubChem AID 1565; recombinant PHOSPHO1, absorbance phosphatase assay; inhibition, % at 13.3 µM; 1.1% of 290,000 active; in the data active = inhibition above about 60%
rCAG binder: binders of r(CAG) RNA repeats, primary screen, biochemical, fluorescence; r(CAG) RNA repeat, TO-PRO-1 dye displacement fluorescence; inhibition, % at 3 µM; 1.3% of 370,000 active; AID 651821, 2012;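 active = inhibition above the plate cutoff, the mean of all test compounds on that plate plus 3 SD, cut at about 35% in these data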;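 note: 0% = DMSO alone and 100% = 100 µM mitoxantrone as full dye displacement; higher means more dye released from RNA so lower well fluorescence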
APOBEC3G inh: APOBEC3G DNA deaminase inhibitors, primary screen, biochemical, fluorescence, single-stranded DNA substrate, uHTS; recombinant A3G, ssDNA deamination FAM/TAMRA fluorescence; AID 493012, 2011; inhibition, % at 20 µM; 0.28% of 330,000 active; DNA dC->dU-editing enzyme APOBEC-3G (Homo sapiens), Q9HC16;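 active = inhibition of at least 40% at 20 µM, with no more than 30% in the related APOBEC3A deaminase screen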;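 note: plate controls were DMSO wells with A3G for no effect and wells lacking A3G enzyme for full effect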
Target sequence (Q9HC16 whole entry, looked up): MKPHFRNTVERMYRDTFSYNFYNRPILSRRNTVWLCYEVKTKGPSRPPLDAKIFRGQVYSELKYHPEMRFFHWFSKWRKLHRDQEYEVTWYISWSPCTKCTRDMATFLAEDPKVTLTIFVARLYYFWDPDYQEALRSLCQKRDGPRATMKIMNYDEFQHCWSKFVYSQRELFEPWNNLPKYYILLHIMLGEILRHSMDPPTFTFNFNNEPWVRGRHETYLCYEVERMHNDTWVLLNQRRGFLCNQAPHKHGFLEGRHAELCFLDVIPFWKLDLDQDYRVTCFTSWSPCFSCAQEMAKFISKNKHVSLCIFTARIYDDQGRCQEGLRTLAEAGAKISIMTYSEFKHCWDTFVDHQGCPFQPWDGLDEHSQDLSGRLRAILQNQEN
A3A deaminase: APOBEC3A ssDNA deaminase inhibitors, primary screen, selectivity assay for APOBEC3G inhibitor project, biochemical, FAM/TAMRA oligo cleavage fluorescence | recombinant A3A, FAM/TAMRA ssDNA deamination fluorescence | AID 493011, 2011 | inhibition, % at 20 µM | 0.41% of 330,000 active;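 active = at least 40% inhibition at 20 µM here, with at most 30% in a related deaminase screen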;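 note: plate controls were A3A with DMSO for no effect and wells lacking A3A enzyme for full effect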
Target sequence (P31941 whole entry, looked up): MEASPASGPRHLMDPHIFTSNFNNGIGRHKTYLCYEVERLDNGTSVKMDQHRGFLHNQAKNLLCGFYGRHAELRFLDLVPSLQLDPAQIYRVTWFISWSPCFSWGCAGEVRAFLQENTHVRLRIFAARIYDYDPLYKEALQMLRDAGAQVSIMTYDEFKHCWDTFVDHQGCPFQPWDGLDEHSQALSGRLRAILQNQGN
ALR H2O2 inh: inhibitors of human ALR sulfhydryl oxidase, primary screen, biochemical, H2O2 detection, HRP-luminol luminescence, single point | 3.8% of 290,000 active | inhibition, % (concentration not given with the values) | AID 485317, 2010 | FAD-linked sulfhydryl oxidase ALR (Homo sapiens), P55789 | purified ALR, DTT oxidation;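 active = mean replicate inhibition above about 79%, with every replicate also reaching it, limit read from the data; inconclusive = only one of the two criteria met; inactive = mean below limit and not every replicate reaching it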
aDG glyco act: activators of alpha-DG glycosylation, primary screen, uHTS, Pro5-aDG cells, AlphaScreen. alpha-DG glycosylation AlphaScreen (IIH6); 0% Pro5, 100% B10-LARGE cell signal. 0.22% of 360,000 active. activation, % at 10 µM;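 active = activation of at least 8% versus controls, or a plate z-score of at least 8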;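 note: Pro5 are CHO cells carrying HIG-tagged alpha-DG that lacks glycosylation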
An asterisk follows results filed as active; ? = inconclusive; . = no result given.

SMILES | PHOSPHO1 inh | rCAG binder | APOBEC3G inh | A3A deaminase | ALR H2O2 inh | aDG glyco act
NC(=O)c1cc(N)ccc1N1CCCC1 | 7 | 29 | 2 | 0 | 83* | 0
O=C(NCc1ccccc1)C(c1cccc2ccccc12)n1c(=O)c(-c2ccco2)nc2ccccc21 (configuration not stated) | . | 38* | . | . | . | 0
O=C(/C=C/c1ccco1)NC(=S)Nc1ccccn1 | 32 | 8 | 2 | 3 | 99* | 0
CC[C@H](C)[C@H](NC(N)=O)C(=O)Nc1ccc(OC)c(Cl)c1 | 28 | 0 | -6 | 8 | 0 | 0
COc1ccc(CN2CCC[C@]3(N[C@H](c4ccc(C)cc4)[C@@H]4C(=O)N(C)C(=O)[C@@H]43)C2=O)cc1 | . | 1 | . | . | . | 0
Oc1ccc(-c2csc(Nc3ccccn3)n2)cc1O | -6 | 26 | 2 | 3 | 98* | 0
Cc1cccc(Nc2nc(N)nc(CN3CCN(c4ccccc4)CC3)n2)c1 | -5 | -3 | -4 | -5 | 80* | 0
CCOC1=C2[C@@H](CN(S(=O)(=O)c3ccc(C)cc3)[C@H]2c2ccccc2)[C@H]2C(=O)N(Cc3ccccc3)C(=O)[C@H]2C1 | . | 8 | . | . | . | 0
Cn1cc(/C=N/n2cnc3sc4c(c3c2=O)CCCC4)c2ccccc21 | 62* | 6 | -2 | -2 | -6 | 0
C[C@]12C[C@H](O)[C@@H]3c4ccc(O)cc4CCC3[C@@H]1CCC2=O (some centres not stated) | 37 | 0 | -1 | 0 | . | 0
Cc1cccc(C)c1-n1nnnc1C1c2ccccc2OCC(=O)N1Cc1ccc(F)cc1 (configuration not stated) | . | -1 | . | . | . | .
S=c1[nH]nc(COc2ccccc2)n1/N=C/C=C/c1ccco1 | 24 | 21 | 64 | 54 | 97* | 0
COc1ccc(N2CCN(CC(=O)Nc3ccc(C)cc3)CC2)cc1 | . | -9 | -3 | -7 | 90* | 0
CC(C)C(=O)Nc1ccccc1-c1nc2ccccc2[nH]c1=O | . | -1 | 0 | 3 | -6 | 0
CCCCCCCCNC(=O)C1CSCCS(=O)(=O)N1Cc1ccccc1 (configuration not stated) | . | -2 | . | . | . | .
CCN(CCCNS(=O)(=O)c1ccc2c(c1)CCN2C(C)=O)c1cccc(C)c1 | 15 | 9 | -3 | -3 | 97* | 0
COC(=O)[C@]12C[C@H](CC(=O)NCCC(C)C)C(=O)N(Cc3cccc4ccccc34)C1=C[C@H](COCc1ccccc1)O[C@@H]2C | . | 4 | . | . | . | .
Cn1ccnc1SCC(=O)Nc1cccc(O)c1 | 0 | 1 | -2 | 6 | -10 | 0
Nc1cccc(NC(=O)c2ccco2)c1 | . | -2 | -2 | 2 | 99* | 0
COCCN1Cc2cc(C(=O)OC)c3c(c2C1=O)c1cc(F)ccc1n3S(=O)(=O)c1cccc(C)c1 | . | 5 | . | . | . | .
CCc1cccc(-n2c(C)cc(O)cc2=O)c1 | . | 2 | . | . | . | .
O=C(NCC(=O)N1CCN(c2ccccc2)CC1)c1cccs1 | . | -2 | -5 | -3 | 96* | 0
CN(C)c1ccc(CN(C(=O)c2cccs2)C2CCS(=O)(=O)C2)cc1 (configuration not stated) | 28 | -2 | 1 | -5 | 93* | 0
S=C(NCC1CCCCC1)OC1CCC12CCC(c1ccccc1)CC2 (configuration not stated) | . | 4 | . | . | . | .
O=C(CSCc1ccc(F)cc1)NCc1ccc2c(c1)OCO2 | 53 | 2 | -6 | 1 | 6 | 0
SMILES | PHOSPHO1 inh | rCAG binder | APOBEC3G inh | A3A deaminase | ALR H2O2 inh | aDG glyco act
CC(C)Sc1nc(SCC(=O)O)c2c3c(sc2n1)COC(C)(C)C3 | 84* | 14 | -4 | 2 | . | 0
O=C(CSc1ccccn1)NC1CCCc2c1cnn2-c1ccccc1F (configuration not stated) | . | 1 | . | . | . | 1
COC(=O)c1cccc(NC(=O)CSCc2ccccc2)c1 | . | -4 | -10 | -6 | -8 | 0
C(=N\Nc1ncnc2ccccc12)/c1ccccc1 | 37 | -2 | -6 | 0 | 97* | 0
Cc1cc(=O)[nH]c2ccc(S(=O)(=O)N3CCOCC3)cc12 | 73* | 3 | -1 | 1 | -15 | 0
Cc1csc(NC(=O)CSc2nc3ccccc3c3c2CCCC3)n1 | -1 | 5 | -5 | -2 | -2 | 0
O=C(c1cc(-c2ccc(O)cc2)on1)N1CCCCCC1 | 40 | 0 | -3 | -6 | 99* | 0
CCC(=O)Nc1cc(NC(=O)CSc2nnc(C(C)C)n2CC)ccc1C | -7 | -2 | -1 | 2 | 13 | 0
O=C(CCN1CCC(c2ccccc2)C1)c1cccs1 (configuration not stated) | -6 | -1 | 3 | -1 | 46 | 1
O=C(Nc1ccccc1)Nc1nc2ncccn2c1-c1ccc(F)cc1 | . | 2 | . | . | . | .
CCCCC(=O)N(C)c1c(CC)nc2c(OCCOc3ccccc3)cccn12 | . | -4 | . | . | . | 0
CN1c2ccccc2C(C)(C)C12CCCC(=O)N2 (configuration not stated) | 87* | 0 | 1 | -22 | 15 | 0
CC/C(=N\Nc1ccnc2cc(Cl)ccc12)c1ccc(O)cc1 | 10 | 9 | -2 | -4 | 96* | 1
Cc1nc2ccc(Br)cn2c1NC(C)(C)C | -20 | 1 | -12 | -4 | 95* | 0
Nc1cc(=O)[nH]c(SCC(=O)Nc2ccc(Br)cc2)n1 | 17 | 6 | -4 | -5 | 98* | 0
N#CC1=C(S)N=C(N)C(c2nc(-c3ccccc3)cs2)C12CCCCC2 (configuration not stated) | 64* | 12 | -5 | -5 | -3 | 0
COc1ccc(S[C@]2(C(=O)N3CCN(c4ncccn4)CC3)CC(=O)N[C@@H]2c2ccc(OC)cc2)cc1 | . | 6 | . | . | . | .
COc1cc(/C=N/NC(=O)CCc2ccccc2)ccc1O | 12 | 1 | -3 | 1 | 99* | 0
CC1(C)CN(c2ccccc2)N(C(=O)c2ccc(F)cc2)C1=O | 19 | . | -2 | 1 | 100* | 1
O=C1[C@@H]2Cc3c([nH]c4ccccc34)C(c3ccc(Cl)cc3)N2C(=O)CN1CCO (some centres not stated) | 3 | 1 | -2 | 0 | 99* | 0
Cc1ccsc1/C=N/n1c(-c2cc(-c3ccccc3)n[nH]2)n[nH]c1=S | 10 | 29 | 15 | -6 | -6 | 0
